Rows were chosen to be rich in hits. Some 2.3% of all compounds tested hit in one or more screens of this group.
FUS yeast rescue – suppressors of FUS proteinopathy in yeast | S. cerevisiae FUS-expressing, growth rescue, OD600, 24 h | 390,000 compounds, 0.24% hits | Potency, µM (doses to about 76.6 µM), actives largely listed as activators; further: nearly all actives have a fitted effect of over 55% in size
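Cultures pregrown in 2.5% raffinose medium are shifted to minimal medium containing 2% galactose to express toxic FUS. Compounds are tested at several concentrations. After 24hr at 30C, growth is quantified at 600 nm absorbance.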
aSyn rescue – alpha-synuclein toxicity inhibition in yeast. Yeast expressing alpha-synuclein, growth rescue, BacTiter-Glo, 24 h. Potency, µM (top dose mostly 46.1 µM), most hits filed as activators. 370,000 compounds, 0.14% hits. AID 652106; further: nearly all actives have a fitted effect of over 65% in size
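Galactose-induced alpha-syn yeast (OD600=0.02, raffinose-pregrown) + pinned cpd, 24 hr, 30 deg C; growth by BacTiter-Glo luminescence. Growth restoration scores as activation.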
TDP43 rescue – inhibitors of TDP-43 toxicity in yeast; Potency, µM (titrated, usually from 46.1 µM), usual class: activators; AID 652104; TDP-43 expressing yeast growth rescue, BacTiter-Glo, 24 h; 410,000 compounds, 1.8% hits; further: nearly all actives have a fitted effect of over 50% in size
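Readout is BacTiter-Glo luminescence of cell growth, so inhibitors register as activators. TDP-43-expressing yeast at OD600=0.02 in galactose medium, after raffinose pregrowth to mid-log, were incubated with compound for 24 hr at 30 deg C.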
Abeta rescue – compounds reversing amyloid beta toxicity in yeast. yeast expressing A-beta42, growth rescue, OD600, 48 h; response scale: 0% DMSO, 100% iron-clioquinol control. Potency, µM (top dose mostly 46.1 µM), hits mostly activators. 410,000 compounds, 0.063% hits. AID 1347071; further: nearly all actives have a fitted effect of over 55% in size
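Yeast A-beta toxicity model in growth medium with pinned compounds, 48 h at 30 C; growth read as absorbance at 600 nm. Normalized to FeCl3/clioquinol equimolar mix (positive) and DMSO (negative).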
pAkt inh – blocks phosphorylation of Akt; AID 651550; 360,000 compounds, 0.32% hits; Neuro2A IGF-stimulated pAkt S473 HTRF, 20 min; hits give low values; activity change, % for hits at 50 µM; in the data active means activity change below about -80%; inconclusive means mostly about -51% to -80%
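Single-point screen (50 µM final compound) in Neuro2A cells stimulated 20 min with 6 nM IGF at 37 deg C. After lysis, Ser473-phosphorylated Akt read by HTRF (ex 330 nm, em 615/665 nm) as the 665/615 ratio.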
Numbers stand for hits; [ ] = remark or other dose. Unless noted, the call rests on the fitted dose curve; in most records, active means well fitted curve in the direction sought with a large enough effect; inconclusive means small, poorly fitted or top-dose-only effect, or another doubt; inactive means no such curve, though single readings can be large; an effect the other way counts as inactive or inconclusive.

How did COc1ccc(CNC(=O)CCCn2c(=O)c3cccn3c3ccc(F)cc32)cc1OC do in these assays?
FUS yeast rescue: inactive; TDP43 rescue: inactive; Abeta rescue: inactive

Results for O=C(COc1ccc(Br)cc1)N1CCOCC1 ?
FUS yeast rescue: inactive; aSyn rescue: inactive; TDP43 rescue: inactive; Abeta rescue: inactive; pAkt inh: inactive

What do the screens show for `COC(=O)c1cccc(NC(=S)Nc2cccc(Cl)c2Cl)c1`?
FUS yeast rescue: inactive; aSyn rescue: inactive; TDP43 rescue: 17.8µM; Abeta rescue: inactive; pAkt inh: inactive

How did COc1ccc(C(=O)O/N=C(\N)c2cccc(C)c2)cc1OC do in these assays?
FUS yeast rescue: inactive; aSyn rescue: inactive; TDP43 rescue: 22.4µM; Abeta rescue: inactive; pAkt inh: inactive

What do the screens show for `O=C(/C=C/c1ccc2c(c1)OCCO2)c1ccccc1`?
FUS yeast rescue: inactive; aSyn rescue: inactive; TDP43 rescue: 15.8µM; Abeta rescue: inactive; pAkt inh: inactive

How did Cc1cc(C)cc(NC(=O)CCN2C(=O)c3ccccc3Sc3ncccc32)c1 do in these assays?
FUS yeast rescue: inactive; TDP43 rescue: inactive; Abeta rescue: inactive

Results for COCc1cccc(-c2csc(C(O)c3ccc(F)c(F)c3)n2)c1 (configuration not stated) ?
FUS yeast rescue: inactive; aSyn rescue: inconclusive; TDP43 rescue: 20µM; Abeta rescue: inactive

Results for Cc1nc2c(C(=O)NCc3ccco3)cnn2c(C)c1Cc1ccc(F)cc1Cl ?
FUS yeast rescue: inactive; aSyn rescue: inactive; TDP43 rescue: inactive; Abeta rescue: inactive; pAkt inh: inactive

How did O=C(COC(=O)c1cccc2ccccc12)NCC1CCCO1 (configuration not stated) do in these assays?
FUS yeast rescue: inactive; aSyn rescue: inactive; TDP43 rescue: inactive; Abeta rescue: inactive; pAkt inh: inactive

How did N#Cc1c(N)nc(SCC(=O)C23CC4CC(CC(C4)C2)C3)c(C#N)c1-c1ccc(Cl)cc1 do in these assays?
FUS yeast rescue: inactive; aSyn rescue: inactive; TDP43 rescue: inactive; Abeta rescue: inactive; pAkt inh: -82.2%

What do the screens show for `NNc1nc(-c2ccccc2Cl)c2cc(Br)ccc2n1`?
FUS yeast rescue: inactive; aSyn rescue: inactive; TDP43 rescue: 16µM; Abeta rescue: inactive; pAkt inh: inactive

How did COCCn1nnnc1C(c1ccc2ncccc2c1)N1CCN(c2ccccc2F)CC1 (configuration not stated) do in these assays?
FUS yeast rescue: inactive; aSyn rescue: inactive; TDP43 rescue: inactive; Abeta rescue: inactive; pAkt inh: -103.6%

How did O=C(c1ccc(CS(=O)(=O)c2ccc(Br)cc2)o1)N1CCN(c2ccc(F)cc2)CC1 do in these assays?
FUS yeast rescue: inactive; aSyn rescue: inactive; TDP43 rescue: inactive; Abeta rescue: inactive; pAkt inh: inactive

What do the screens show for `O=C(c1cc(-c2ccccc2O)on1)N1CCc2ccccc2C1`?
FUS yeast rescue: inactive; aSyn rescue: inactive; TDP43 rescue: inactive; Abeta rescue: inactive; pAkt inh: inactive

What do the screens show for `Cc1ccc(Cc2nc3ccccc3nc2SCC(=O)NCCC(C)C)cc1`?
FUS yeast rescue: inactive; TDP43 rescue: inconclusive; Abeta rescue: inactive

Results for Fc1cc(F)cc(-c2c(-c3ccccc3)ncc3ccc(F)cc23)c1 ?
FUS yeast rescue: inactive; aSyn rescue: inactive; TDP43 rescue: 35µM; Abeta rescue: inactive; pAkt inh: inactive

How did Cc1ccccc1Cc1c(C)nc2c(C(=O)N3CCN(Cc4ccc5c(c4)OCO5)CC3)cnn2c1C do in these assays?
FUS yeast rescue: inactive; aSyn rescue: inactive; TDP43 rescue: inactive; Abeta rescue: inactive; pAkt inh: inactive

How did CCN(Cc1ccccc1)C(=O)c1ccc(C(=O)N(CC)Cc2ccccc2)cc1 do in these assays?
FUS yeast rescue: inactive; aSyn rescue: inactive; TDP43 rescue: inactive; Abeta rescue: inactive; pAkt inh: inactive

Results for Cc1csc2nc(COc3ccccc3NC(=O)c3ccc(C(C)(C)C)cc3)cc(=O)n12 ?
FUS yeast rescue: inactive; TDP43 rescue: inactive; Abeta rescue: inactive

What do the screens show for `COc1ccc(-n2c(SCc3ccccc3F)nc3c([nH]c4ccccc43)c2=O)cc1`?
FUS yeast rescue: inactive; aSyn rescue: inactive; TDP43 rescue: inactive; Abeta rescue: inactive

How did O=C1N(Cc2ccccc2Cl)c2ccccc2C1(O)c1c[nH]c2ccccc12 (configuration not stated) do in these assays?
FUS yeast rescue: inconclusive; TDP43 rescue: 16µM; Abeta rescue: inactive

How did Cc1cccc(C2=NN(c3ccccc3)[C@@H](C(=O)N3CCOC3=O)[C@@H]2c2ccc(F)cc2)c1 do in these assays?
FUS yeast rescue: 5.6µM; aSyn rescue: inactive; TDP43 rescue: inactive; Abeta rescue: inactive; pAkt inh: inactive

How did CCCc1nnc(NC(=O)c2nc(S(=O)(=O)Cc3ccc(C)cc3)ncc2Cl)s1 do in these assays?
FUS yeast rescue: inactive; aSyn rescue: inactive; TDP43 rescue: 11.2µM; Abeta rescue: inactive; pAkt inh: inactive

What do the screens show for `Cc1cc(Cl)ccc1NC(=S)NCc1ccc(F)cc1`?
FUS yeast rescue: inactive; aSyn rescue: inactive; TDP43 rescue: 17.8µM; Abeta rescue: inactive; pAkt inh: inactive

Results for CCC(O)c1cc2c(cc1NC(=O)c1cccc(Br)c1)OCCO2 (configuration not stated) ?
FUS yeast rescue: inactive; aSyn rescue: inactive; TDP43 rescue: 13µM; Abeta rescue: inactive

Results for CCOc1cc(C(=O)Nc2cccc3cccnc23)cc(OCC)c1OCC ?
FUS yeast rescue: inactive; TDP43 rescue: inconclusive; Abeta rescue: inactive

What do the screens show for `CC(C)CC(=O)NC(=S)Nc1ccccc1N1CCCC1`?
FUS yeast rescue: inactive; aSyn rescue: inactive; TDP43 rescue: inactive; Abeta rescue: 7.08µM; pAkt inh: inactive

How did O=C1C=C(c2cccc(CO)c2)C[C@@H](c2ccc3c(c2)OCO3)C1 do in these assays?
FUS yeast rescue: inactive; aSyn rescue: inactive; TDP43 rescue: 20µM; Abeta rescue: inactive; pAkt inh: inactive

How did Cc1cccc(C2=NN(c3ccccc3)[C@@H](C(=O)N3CCOC3=O)[C@@H]2c2ccc(Cl)cc2)c1 do in these assays?
FUS yeast rescue: inconclusive; aSyn rescue: inactive; TDP43 rescue: inactive; Abeta rescue: inactive; pAkt inh: inactive

What do the screens show for `Nc1nc2ccc(Oc3ccccc3)cc2s1`?
aSyn rescue: inactive; TDP43 rescue: 11µM; Abeta rescue: inactive; pAkt inh: inactive

What do the screens show for `Cc1ccc2nc(NNC(=O)c3ccc(S(=O)(=O)N4CCc5ccccc5C4)cc3)sc2c1`?
FUS yeast rescue: inconclusive; aSyn rescue: inconclusive; TDP43 rescue: 8.9µM; Abeta rescue: inactive; pAkt inh: inactive

How did CN(C)/[N+]([O-])=N\Oc1cc(OC(=O)c2ccc(N)cc2)c([N+](=O)[O-])cc1[N+](=O)[O-] do in these assays?
aSyn rescue: inactive

Compound activity: PubChem BioAssay, National Center for Advancing Translational Sciences (NCATS)
